High-throughput results: PubChem, Broad Institute
This excerpt belongs to a sample that is enriched for hits.
IDE exosite FP: exo-site inhibitors of human IDE, primary screen, biochemical, fluorescence anisotropy, probe displacement; z-score at 20 µM; 17,000 compounds, 6.3% hits; Insulin-degrading enzyme (Homo sapiens), P14735; purified IDE, FL-6b probe fluorescence polarization; stronger effect = lower value;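 active means z-score of -3 or lower, meaning strong loss of probe binding signal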;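 further: His-tagged human IDE residues 42-1019 made in E. coli with 30 nM FL-6b probe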
Target sequence (P14735 42-1019 limits assumed): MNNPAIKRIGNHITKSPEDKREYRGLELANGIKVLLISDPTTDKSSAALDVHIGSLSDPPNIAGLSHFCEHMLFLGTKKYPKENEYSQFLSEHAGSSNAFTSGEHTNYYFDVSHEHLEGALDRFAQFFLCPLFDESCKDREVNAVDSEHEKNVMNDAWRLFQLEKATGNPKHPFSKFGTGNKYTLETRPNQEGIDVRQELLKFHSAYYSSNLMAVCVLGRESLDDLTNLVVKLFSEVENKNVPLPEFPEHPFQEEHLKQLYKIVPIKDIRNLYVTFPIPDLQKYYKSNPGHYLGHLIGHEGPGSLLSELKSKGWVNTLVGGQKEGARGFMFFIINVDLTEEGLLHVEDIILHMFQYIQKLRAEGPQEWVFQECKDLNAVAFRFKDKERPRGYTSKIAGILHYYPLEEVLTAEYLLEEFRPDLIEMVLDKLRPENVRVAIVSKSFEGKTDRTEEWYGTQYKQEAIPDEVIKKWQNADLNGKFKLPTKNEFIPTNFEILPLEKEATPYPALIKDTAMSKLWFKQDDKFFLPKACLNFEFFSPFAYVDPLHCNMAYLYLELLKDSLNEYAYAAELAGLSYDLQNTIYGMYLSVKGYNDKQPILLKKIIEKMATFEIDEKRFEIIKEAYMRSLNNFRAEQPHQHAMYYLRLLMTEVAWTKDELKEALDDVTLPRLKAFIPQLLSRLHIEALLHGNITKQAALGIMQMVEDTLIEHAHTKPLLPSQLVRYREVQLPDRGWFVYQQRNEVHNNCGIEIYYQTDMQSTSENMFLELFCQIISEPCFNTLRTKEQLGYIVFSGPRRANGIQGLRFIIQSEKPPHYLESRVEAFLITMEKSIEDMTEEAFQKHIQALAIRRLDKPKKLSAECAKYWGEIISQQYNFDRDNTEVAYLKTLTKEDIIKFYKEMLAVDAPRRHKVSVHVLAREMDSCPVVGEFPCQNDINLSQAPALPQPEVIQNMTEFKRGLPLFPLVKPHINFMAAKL
Starred values were filed as active, the others as inactive; ! = repeats disagree.

SMILES	IDE exosite FP
CS(=O)(=O)N1CC(=O)N2[C@H](CO)[C@H](c3ccc(C#CCc4ccccc4)cc3)[C@@H]2C1	0.972
N#C[C@H]1[C@H](c2ccccc2-c2ccc(F)cc2)[C@H](CO)N1C(=O)Cc1ccccc1	4.52
CO[C@H]1CN(C)C(=O)c2ccc(NC(=O)c3cccc(F)c3)cc2OC[C@H](C)NC[C@H]1C	1.03
O=C(c1ccccn1)N1CC(=O)N2[C@H](C1)[C@H](c1ccc(C#Cc3ccccc3)cc1)[C@@H]2CO	-6.36*
COc1cccc(NC(=O)N2[C@@H]3CNC[C@H]2C3c2ccc(-c3cccnc3)cc2)c1 (stereo not given in full)	-0.474
CCS(=O)(=O)N(C)C[C@@H]1N[C@H](CO)[C@@H]1c1ccc(C#CC2CC2)cc1	-0.239
CN1C(=O)c2cc(NC(=O)Cc3cccs3)ccc2OC[C@H]2O[C@H](CC(=O)NCCCN3CCOCC3)CC[C@@H]21	-0.354
CO[C@@H]1CN(C)C(=O)c2cc(NC(=O)c3ccc(Oc4ccccc4)cc3)ccc2OC[C@H](C)NC[C@H]1C	-7.56*
COc1cccc(C#Cc2ccc([C@@H]3[C@H](C#N)N(C(=O)C4CC4)[C@H]3CO)cc2)c1	-0.131
CN1CCCCN2[C@H](C1)[C@H](c1ccc(C#CC3(O)CCCC3)cc1)[C@@H]2CO	2.78
O=C(CC1CC1)N1CC(=O)N2[C@H](CO)[C@@H](c3ccc(C#Cc4ccc(F)cc4)cc3)[C@@H]2C1	3.31
O=C(C1CCC1)N1CCCCN2[C@H](CO)[C@@H](c3ccc(-c4ccncc4)cc3)[C@H]2C1	0.437
CCCNC(=O)N1[C@@H](CO)[C@@H]2c3ccccc3N(C(=O)Nc3cccc(Cl)c3)C[C@@H]21	1.24
O=C(NC[C@H]1[C@@H](c2ccccc2)[C@@H](CO)N1Cc1ccccc1)c1ccccn1	0.85
CC(C)NC(=O)N1[C@@H]2CNC[C@H]1C2c1ccc(-c2cccc(C#N)c2)cc1 (stereo not given in full)	3.93
CN1CCN(C(=O)[C@H]2[C@H](CO)[C@H]3Cn4c(ccc(-c5ccncc5)c4=O)[C@H]3N2CC2CC2)CC1	1.29
O=C(Nc1ccccc1)N1CC(=O)N2[C@H](CO)[C@@H](c3ccc(C#CC4CC4)cc3)[C@H]2C1	1.51
COc1ccc(CNC(=O)c2cc3c(c(-c4cccc(-c5ccc(C#N)cc5)c4)n2)[C@H](CCO)N([S@@](=O)C(C)(C)C)C3)cc1	0.755
O=C(C[C@H]1CC[C@H](NS(=O)(=O)c2ccc(F)cc2)[C@H](CO)O1)N1CCN(c2ccccc2)CC1	3.57
C[C@H](CO)N1C[C@H](C)[C@H](CN(C)S(=O)(=O)c2ccccc2C#N)OCc2cnnn2CCCC1=O	-0.00607
N#C[C@H]1[C@H](c2ccc(C#Cc3ccc(F)cc3)cc2)[C@H](CO)N1C(=O)C1CCC1	1.49
CCCC#Cc1ccc([C@H]2[C@H](CO)N3C(=O)CN(C(=O)NCCC)C[C@@H]23)cc1	-0.633
CCCNC(=O)N(C)C[C@@H]1Oc2ncc(C#CC3CCCCC3)cc2C(=O)N([C@@H](C)CO)C[C@H]1C	-0.343
O=C(Cc1ccccc1)N1CC(=O)N2[C@H](CO)[C@@H](c3ccc(C#Cc4ccccc4)cc3)[C@H]2C1	-1.77
O=C(NC1CCCCC1)N1CC(=O)N2[C@H](CO)[C@H](c3ccc(-c4cccc(F)c4)cc3)[C@H]2C1	-12.7*
SMILES	IDE exosite FP
O=C(c1cccnc1)N1CC(=O)N2[C@H](CO)[C@H](c3ccc(-c4ccccc4F)cc3)[C@@H]2C1	-1.15
C/C=C/c1ccc([C@@H]2[C@H](CO)N3CCCCN(C(=O)CN(C)C)C[C@@H]23)cc1	3.92
CCS(=O)(=O)N1CC(=O)N2[C@H](CO)[C@H](c3ccc(C4=CCCC4)cc3)[C@@H]2C1	-0.402
Cc1ccccc1-c1ccc([C@H]2[C@H]3CN(C(=O)c4cccnc4)CC(=O)N3[C@H]2CO)cc1	-1.95
O=C(c1ccncc1)N1CC(=O)N2[C@H](CO)[C@H](c3ccc(-c4cccnc4)cc3)[C@@H]2C1	1.6
O=C(NC1CCCCC1)N1CC(=O)N2[C@H](CO)[C@@H](c3ccc(/C=C/c4ccccc4)cc3)[C@@H]2C1	-3.61*
O=C(CN1CCOCC1)N1CCCCN2[C@H](CO)[C@@H](c3ccc(C#Cc4ccccc4)cc3)[C@@H]2C1	-6.17*
OC[C@@H]1[C@H](c2ccc(-c3ccc(F)cc3)cc2)[C@H]2CN(Cc3cccnc3)CCCCN12	1.16
O=C(c1cccc(F)c1)N1CC(=O)N2[C@@H](CO)[C@H](c3ccc(C#Cc4ccc(F)cc4)cc3)[C@@H]2C1	3.35
CCC(=O)NC[C@H]1[C@@H](c2ccc(-c3ccc(C#N)cc3)cc2)[C@@H](CO)N1CCC(F)(F)F	0.0415
O=C(c1cccnc1)N1CC(=O)N2[C@@H](CO)[C@H](c3ccc(-c4cccnc4)cc3)[C@@H]2C1	-0.787
COc1cccc(-c2ccc([C@@H]3[C@H](CO)N4C(=O)CN(C(=O)CN5CCOCC5)C[C@@H]34)cc2)c1	-6.3*
CC(=O)NC[C@@H]1[C@H](c2ccccc2)[C@H](CO)N1C(=O)Cc1ccncc1	1.43
COc1ccccc1NC(=O)N1CCCCN2[C@H](C1)[C@H](c1ccc(C#Cc3ccccc3)cc1)[C@@H]2CO	1.25
O=C(CN1CCOCC1)N1CCCCN2[C@@H](CO)[C@H](c3ccc(C#Cc4ccccc4F)cc3)[C@@H]2C1	-8.97*
C[C@@H]1CN([C@@H](C)CO)C(=O)c2cc(C#Cc3ccccc3)cnc2O[C@@H]1CN(C)C(=O)c1ccccc1	-4.04*
COc1ccc(C#Cc2ccc([C@H]3[C@@H](CO)N4CCCCN(C)C[C@H]34)cc2)cc1	2
COc1cccc(-c2ccc([C@H]3[C@H](CO)N4C(=O)CN(C(=O)CN5CCOCC5)C[C@@H]34)cc2)c1	-3.36*
OC[C@@H]1[C@H](c2ccc(-c3ccc(F)cc3)cc2)[C@H](CNC2CCCC2)N1CCC(F)(F)F	-0.734
O=C(c1ccc(F)cc1)N1CC(=O)N2[C@@H](CO)[C@H](c3ccc(-c4cccnc4)cc3)[C@@H]2C1	3.14
CCS(=O)(=O)N[C@H]1C=C[C@@H](CC(=O)O)O[C@@H]1CO	-0.296
CC(C)CC#Cc1ccc([C@H]2[C@@H](CO)N3C(=O)CN(C(=O)c4ccc5c(c4)OCO5)C[C@@H]23)cc1	0.687
OC[C@H]1[C@H](c2ccc(-c3cccnc3)cc2)[C@@H]2CN(CC3CC3)CCCCN12	1.83
O=C(Cc1ccccc1)N1CC(=O)N2[C@H](C1)[C@H](c1ccc(C#CCc3ccccc3)cc1)[C@@H]2CO	-3.58*
C[C@@H]1CN([C@H](C)CO)C(=O)c2cc(C#Cc3ccccc3)cnc2O[C@@H]1CN(C)C(=O)c1ccccc1	-1.81
O=C1CN(S(=O)(=O)Cc2ccccc2)C[C@H]2[C@H](c3ccc(C#Cc4cccc(F)c4)cc3)[C@@H](CO)N12	3.83
COc1ccc(C#Cc2ccc([C@H]3[C@H](CO)N4C(=O)CN(C(=O)Nc5ccccc5F)C[C@@H]34)cc2)cc1	2.8
C[C@H](CO)N1C[C@H](C)[C@@H](CN(C)Cc2ccc3c(c2)OCO3)Oc2ccc(NC(=O)C3CCCCC3)cc2C1=O	1.81
COc1ccc(S(=O)(=O)Nc2ccc3c(c2)CC(=O)N([C@@H](C)CO)C[C@@H](C)[C@H](CN(C)C(=O)Nc2c(C)noc2C)O3)cc1	1.28
